From PubChem BioAssay
FLuc modulator – inhibits or activates purified firefly luciferase, miR-21 counter-screen | actives 6.9% (n = 360,000) | purified FLuc, Km substrates, luminescence inhibition | Potency, µM (series often up to 57.5 µM), for the others: top-dose activity change, negative = inhibition, hits mostly inhibitors | P08659;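 further: plate controls were vehicle for no effect and reference inhibitor for full effect; nearly all actives have a fitted effect of over 55% in size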
Target sequence (P08659 whole entry, looked up): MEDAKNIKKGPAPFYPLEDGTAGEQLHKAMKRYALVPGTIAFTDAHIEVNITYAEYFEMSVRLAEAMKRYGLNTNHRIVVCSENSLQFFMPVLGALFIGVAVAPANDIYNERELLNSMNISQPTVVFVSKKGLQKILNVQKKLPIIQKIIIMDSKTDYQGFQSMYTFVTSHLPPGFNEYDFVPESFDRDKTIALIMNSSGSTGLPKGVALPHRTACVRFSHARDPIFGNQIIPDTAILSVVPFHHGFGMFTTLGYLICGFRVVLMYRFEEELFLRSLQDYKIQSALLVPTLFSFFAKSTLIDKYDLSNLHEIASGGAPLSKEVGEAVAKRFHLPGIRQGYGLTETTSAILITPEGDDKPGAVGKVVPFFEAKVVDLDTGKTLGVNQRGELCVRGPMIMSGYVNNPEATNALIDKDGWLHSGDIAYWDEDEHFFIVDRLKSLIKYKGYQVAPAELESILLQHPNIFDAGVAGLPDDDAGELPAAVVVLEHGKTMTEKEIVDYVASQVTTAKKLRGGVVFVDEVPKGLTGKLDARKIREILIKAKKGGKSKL
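Biochemical qHTS of compounds, final roughly 60 µM downward over six points, against 10 nM purified firefly luciferase using Km concentrations of substrates (10 uM D-luciferin, 10 uM ATP) in Tris acetate pH 7.5 buffer; luminescence output.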
ELG1 genotoxic – induces genotoxicity in HEK293T cells with luciferase-tagged ELG1 | HEK293T ELG1-luciferase reporter, luminescence, 16 h | Potency, µM (highest dose often 46 µM), for the others: top-dose activity change, positive = activation, actives largely listed as activators | actives 1.3% (n = 330,000); further: % of control where 0% means no effect; nearly all actives have a fitted effect of over 60% in size
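ELG1-luciferase HEK293T cells, 2,000/well; compound pinned in; 16 hr, 37 °C, 5% CO2; ONE-Glo, 30 min RT; luminescence on CCD imager.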
NPC1 prom act – NPC1 promoter activation; Huh7 NPC1 promoter luciferase reporter, 24 h; Potency, µM (series often up to 9.22 µM), without a hit: at the highest dose activation, hits mostly activators; actives 2.4% (n = 320,000); further: % of control where 0% means no effect; nearly all actives have a fitted effect of over 60% in size
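Luminescence read-out of NPC1 promoter-driven luciferase in stably transfected Huh7 cells; compounds delivered in DMSO and left 24 h at 37C, 5% CO2, qHTS titration format.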
Rab9 prom act – Rab9 promoter activation | Huh7 Rab9 promoter-luciferase reporter, luminescence, 24 h | Potency, µM (highest dose often 9.22 µM), without a hit: at the highest dose activation, negative = inhibition, hits mostly activators | actives 2.8% (n = 320,000) | AID 485297; further: % of control where 0% means no effect; nearly all actives have a fitted effect of over 60% in size
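Measured in stably transfected Huh7 cells bearing a Rab9 promoter–luciferase construct: 24 h compound treatment at 37 °C, followed by luminescence detection.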
SMN2 splice enh – enhancers of SMN2 splice variant expression | HEK293 SMN2-luciferase splicing reporter, luminescence, 30-36 h | Potency, µM (doses to about 46.1 µM), without a hit: at the highest dose activity change, positive = activation, hits mostly activators | actives 2.8% (n = 210,000) | AID 1458; further: % of control where 0% means no effect; nearly all actives have a fitted effect of over 55% in size
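qHTS luciferase splicing reporter: luminescence rises when SMN2 exon 7 is included in transfected HEK293 cells. Compound exposure lasted 30-36 h at 37C, with 4.5 mM final sodium butyrate as control, followed by a ONE-Glo read.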
p53 reactivator – mutant p53 re-activation in reporter cells; actives 0.063% (n = 320,000); Potency, µM (doses to about 92.2 µM), for the others: at the highest dose activity change, positive = activation, usual class: activators; H1299 p53-A138V BP100-luciferase reporter, luminescence, 24 h; further: % of control where 0% means no effect; nearly all actives have a fitted effect of over 45% in size
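H1299 (p53-null), stable ts p53-A138V + BP100-Luc; 1000 cells/well, Opti-MEM/10% FBS; cpd 4 pt, 1:5; 24 h, 37 deg C, 5% CO2; detection reagent 10 min RT; luminescence.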
The depositor's hits bear a star; ? = inconclusive; . = no result shown; [ ] = another dose, or the depositor's remark. The list is not random: actives were taken first. Their share in the collection is about 7.4%. The call rests on the fitted dose curve; in most records, active means well fitted curve in the direction sought with a large enough effect; inconclusive means small, poorly fitted or top-dose-only effect, or another doubt; inactive means no such curve, though single readings can be large; an effect the other way counts as inactive or inconclusive. Potency means the concentration at half of the fitted maximal effect.

SMILES	FLuc modulator	ELG1 genotoxic	NPC1 prom act	Rab9 prom act	SMN2 splice enh	p53 reactivator
Nc1nonc1-n1nnc(C(=O)N/N=C/c2ccoc2)c1CSc1ccc(Cl)cc1	-2%	-4%	1%	-8%	.	-2%
CN(C)c1ccc(N=C/C=C2/N(C)c3ccccc3C2(C)C)cc1	15µM*	4%	12%	20%	-6%	?
COc1cccc(C(=O)COc2cccc(NC(=O)c3ccco3)c2)c1	27µM*	-2%	0%	-3%	.	-1%
CCN(CC)c1ccc(/C=N/NC(=S)NC)c(O)c1	?	14%	19%	2%	.	15%
CN(CCc1ccccn1)C(=O)CCC1CCCN(C(=O)c2cccc(N(C)C)c2)C1 (stereo not given)	3%	-3%	5%	9%	.	7%
O=C1/C(=C/c2ccc(Br)cc2)Oc2cc(O)ccc21	3.8µM*	4%	23%	?	.	?
Cc1ccc(OCc2ccc(C(=O)O)o2)c([N+](=O)[O-])c1	27µM*	6%	?	?	?	6%
O=C(Nc1ccc(Cl)cc1)C1=Cc2ccccc2OC1	1.9µM*	1.5µM*	3.2µM*	0.56µM*	22µM*	?
COc1ccc(O)c(C(=O)c2cc(C#N)c(=O)n(-c3ccc(Cl)cc3)c2)c1	-18%	-4%	-4%	1%	.	3%
N#C/C(C(=O)N1CCOCC1)=C1\Nc2ccccc2S1	17µM*	?	17%	9%	?	?
Cc1nnc(NC(=O)c2cccc(NC(=O)C(C)C)c2)s1	-16%	4%	4%	5%	6%	2%
CCOCC(=O)N1CCc2ccccc21	1%	-6%	-3%	3%	25%	-3%
COc1ccc(C(=O)CC(=O)C(=O)Nc2cc(OC)ccc2OC)cc1	-3%	0%	-6%	-5%	.	3%
CC(C)(C)c1ccc(-c2nnc(-c3ccccc3NC(=O)c3cccc(C(F)(F)F)c3)o2)cc1	0%	.	.	.	1%	.
COc1ccc(NC(=O)CSc2nnc(NC(=O)Nc3ccc(OC)cc3)s2)cc1	0.38µM*	.	.	.	.	.
CC(=O)c1cccc(NS(=O)(=O)c2c(C)nc3sc(C)cn3c2=O)c1	-3%	.	.	.	.	.
CCC(=O)N1CCN(c2ccc(NC(=O)c3ccc(Br)o3)cc2)CC1	-13%	15%	8%	1%	13%	11%
COc1ccc(C(=O)Cn2nnc(-c3cccs3)n2)cc1	9.5µM*	3%	?	2.8µM*	-6%	?
CC(C)Oc1ccc(CNC(=O)c2ccc(NC(=O)c3nsc4ccccc34)cc2)cc1	7.6µM*	.	.	.	.	.
COc1cccc(OC)c1C(=O)Nc1cccc(-c2cn3ccsc3n2)c1	24µM*	.	.	.	.	.
COc1ccc(C(=O)COC(=O)c2cc(C)no2)c(OC)c1	-3%	-3%	2%	10%	.	6%
COc1cccc(/C=N/n2cnc3cc(C)c(C)cc32)c1OC	12µM*	16%	?	20%	.	4%
Cc1ccc(/C=N/NC(=O)c2ccc(Br)o2)s1	?	?	?	?	16µM*	?
Oc1cc2c(cc1O)C(c1ccccc1)CNCC2 (stereo not given)	.	.	0%[46.1 µM]	1%[46.1 µM]	9%	.
Cc1cc(C)cc(OCC(=O)Nc2ccc(N3CCCCC3)cc2)c1	9%	1%	-3%	-2%	.	-3%
SMILES	FLuc modulator	ELG1 genotoxic	NPC1 prom act	Rab9 prom act	SMN2 splice enh	p53 reactivator
COc1ccc(CN2C(=O)c3ccccc3C(/C=N/OCc3ccc(Cl)cc3)C2=O)cc1 (stereo not given)	21µM*	-8%	-4%	-3%	-61%	2%
CC(=O)Nc1oc(-c2cccc3ccccc23)nc1C#N	?	5%	-1%	-5%	.	1%
Cc1ccc(NC(=O)COC(=O)c2ccco2)cc1	17µM*	4%	-2%	-1%	.	0%
Cc1ccc(NC(=O)Cc2ncon2)cc1Cl	15µM*	5%	8%	17%	.	4%
CN(C)S(=O)(=O)c1ccc(NC(=O)c2ccccn2)cc1	13µM*	?	2.5µM*	1.6µM*	11µM*	14%
O=C(Nc1ccc(C(=O)OCc2cc(=O)n3c4c(sc3n2)CCCC4)cc1)c1ccc(F)cc1	2%	.	.	.	.	.
O=C(NC1CCN(C(=S)Nc2ccc(F)cc2)CC1)c1ccco1	1%	-3%	-6%	1%	.	-3%
Clc1ccc(Cl)c(OCc2cc(-c3ccccc3Cl)on2)c1	11µM*	14%	?	?	-3%	7%
COc1ccc(NC(=O)Cn2c(=O)n(-c3ccc(C)c(C)c3)c(=O)c3c(C)c(C)sc32)cc1	3%	.	.	.	26%	.
CCOC(=O)c1ccc(-c2c(-c3ccc4c(c3)OCO4)noc2C)cc1F	2%	0%	-2%	-1%	.	8%
O=C(CCCCl)Oc1ccc2cc(-c3ccc4ccccc4n3)c(=O)oc2c1	?	?	?	?	13µM*	?
C=Cc1ccc(N=Cc2c(O)ccc3ccccc23)cc1	19µM*	-2%	-3%	-3%	.	8%
COc1cc(NC(=O)c2cc([N+](=O)[O-])ccc2NC(=O)CN2CCN(c3ccccn3)CC2)cc(OC)c1	0%	-2%	2%	2%	.	-3%
Cc1nc2sc(C(=O)Nc3ccccc3)c(N)c2c(C)c1[N+](=O)[O-]	?	7.3µM*	3.2µM*	4.5µM*	?	8%
O=C(c1csnn1)N1CCC[C@@]2(CCN(Cc3ccccc3)C2)C1	.	.	.	.	2%	.
CC(=O)Oc1ccc(Oc2ccc(-c3noc(C)n3)cc2)cc1	?	23µM*	11%	?	?	?
COc1ccc2nc(NC(=O)c3cccnc3SC)sc2c1	5.4µM*	?	?	?	?	?
CCOC(=O)c1ccc(NC2SC(=O)N(Cc3cccc(C(=O)O)c3)C2=O)cc1 (stereo not given)	24µM*	.	.	.	?	.
O=C(c1cnn(-c2nc3ccccc3s2)c1)c1ccccc1O	3µM*	?	3.5µM*	?	51%	?
Cc1ccc(-c2nc3cc(N)ccc3o2)c(C)c1	0.67µM*	2.6µM*	?	0.56µM*	?	18%
Cc1nc2ccccn2c1C(=O)N/N=C/c1ccccc1	-11%	1%	-2%	-4%	.	7%
CCOc1ccc(-c2cn3c(n2)sc2cc(C(=O)NCCCN4CCCCCC4)ccc23)cc1	-3%	.	.	.	.	.
Cc1ccc(/C=C/C(=O)NCCc2ccccc2)o1	17µM*	?	?	?	.	.
Nc1ncnc2c1ncn2[C@@H]1O[C@H](CNC(=O)[C@@H](N)C2CCCCC2)[C@@H](O)[C@H]1O	.	17%	.	.	.	2%
CC(C)(C)NC(=O)c1ccccc1-c1nc2ccccc2s1	-4%	-3%	-3%	-5%	.	-7%
